One sequence from paper PMC7862700, “An all-to-all approach to the identification of sequence-specific readers for epigenetic DNA modifications on cytosine” can be followed below.

Common to all, as to assay: DAPPL (digital affinity profiling via proximity ligation, sequencing); 10 mM Tris-HCl pH 7.5, 50 mM NaCl, 1 mM DTT, 4% glycerol, room temperature, 30 min; GST-TFs on glutathione beads, 16-mer random dsDNA library, 0.1% formaldehyde crosslink after washing; high values mean tight binding
Conditions in all cases: protein: recombinant; tags: N-terminal GST; dsDNA, one strand shown

The target in test [1] is T1, ELK1 (Homo sapiens, UniProt P19419 1-428).
T1 sequence: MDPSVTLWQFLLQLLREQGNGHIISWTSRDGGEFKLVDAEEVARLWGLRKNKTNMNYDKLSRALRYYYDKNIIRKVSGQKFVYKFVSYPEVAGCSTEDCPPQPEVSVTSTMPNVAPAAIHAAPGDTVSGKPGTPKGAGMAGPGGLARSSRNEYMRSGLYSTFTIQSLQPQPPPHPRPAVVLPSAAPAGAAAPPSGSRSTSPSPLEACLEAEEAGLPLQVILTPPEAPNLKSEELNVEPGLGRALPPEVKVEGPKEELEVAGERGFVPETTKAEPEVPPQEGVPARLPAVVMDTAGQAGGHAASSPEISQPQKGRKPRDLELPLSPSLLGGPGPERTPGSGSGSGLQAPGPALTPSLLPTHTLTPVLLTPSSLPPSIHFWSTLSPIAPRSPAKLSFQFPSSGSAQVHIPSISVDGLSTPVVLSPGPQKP
In short, it runs like this: (§1)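 Beads coated with glutathione captured GST-fused human transcription factors that had been expressed in yeast, and the factors were then given DNA barcodes and pooled with a tag-only sample. The pools were incubated with 200 nmole of a random double-stranded 16-mer DNA library in Tris/NaCl/DTT/glycerol buffer for 30 min at room temperature, washed, crosslinked with 0.1% formaldehyde and proximity-ligated with BsaI/T4 ligase at 37 °C for 1 h. PCR amplification and Illumina NextSeq500 sequencing came last. Binding signal is each hexamer's read frequency for a factor divided by its frequency for the tag-only sample.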

The target of test [2] is T2, GABPA (Homo sapiens, UniProt Q06546 1-454).
T2 sequence: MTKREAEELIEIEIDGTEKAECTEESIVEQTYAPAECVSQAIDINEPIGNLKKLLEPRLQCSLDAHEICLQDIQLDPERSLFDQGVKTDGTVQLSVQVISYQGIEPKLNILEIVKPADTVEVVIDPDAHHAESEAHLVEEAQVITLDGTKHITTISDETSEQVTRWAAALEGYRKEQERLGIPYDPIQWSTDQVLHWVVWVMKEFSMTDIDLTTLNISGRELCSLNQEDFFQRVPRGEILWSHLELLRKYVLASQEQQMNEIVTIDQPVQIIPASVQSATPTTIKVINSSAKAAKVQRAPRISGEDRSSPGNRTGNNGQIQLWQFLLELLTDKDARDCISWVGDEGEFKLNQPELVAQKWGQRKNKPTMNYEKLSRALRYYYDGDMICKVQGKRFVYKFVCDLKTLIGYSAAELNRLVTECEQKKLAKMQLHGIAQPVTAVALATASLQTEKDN
An outline of the steps:
as §1

Test [3] concerns the target ELF1 (Homo sapiens, UniProt P32519 1-619). In short, it runs like this:
as §1

Test [4] deals with T3, EHF (Homo sapiens, UniProt Q9NZC4 1-300).
T3 sequence: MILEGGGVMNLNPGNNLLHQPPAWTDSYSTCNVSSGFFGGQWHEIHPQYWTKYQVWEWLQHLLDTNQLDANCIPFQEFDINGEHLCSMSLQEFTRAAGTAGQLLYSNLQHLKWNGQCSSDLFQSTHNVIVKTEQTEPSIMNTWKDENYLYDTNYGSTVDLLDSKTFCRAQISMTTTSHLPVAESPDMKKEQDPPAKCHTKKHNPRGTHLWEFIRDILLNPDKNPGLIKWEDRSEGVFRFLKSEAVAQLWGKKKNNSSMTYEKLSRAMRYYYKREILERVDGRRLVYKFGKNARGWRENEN
In short, it runs like this:
as §1

Test [5] has as its target SPIB (Homo sapiens, UniProt Q01892 1-262). An outline of the steps:
as §1

Test [6] deals with T4, FEV (Homo sapiens, UniProt Q99581 1-238).
T4 sequence: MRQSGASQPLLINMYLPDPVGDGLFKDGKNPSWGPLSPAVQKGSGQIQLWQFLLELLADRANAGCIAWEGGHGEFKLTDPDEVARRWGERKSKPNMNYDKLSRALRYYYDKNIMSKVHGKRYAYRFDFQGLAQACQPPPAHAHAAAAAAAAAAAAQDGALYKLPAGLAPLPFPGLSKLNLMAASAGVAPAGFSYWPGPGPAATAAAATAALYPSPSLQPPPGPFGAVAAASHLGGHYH
An outline of the steps:
as §1

In test [7] the target is ETV5 (Homo sapiens, UniProt P41161 1-510). An outline of the steps:
as §1

In test [8] the target is ELF4 (Homo sapiens, UniProt Q99607 1-663). An outline of the steps:
as §1

The target of test [9] is T5, ELK4 (Homo sapiens, UniProt P28324-2 1-405).
T5 sequence: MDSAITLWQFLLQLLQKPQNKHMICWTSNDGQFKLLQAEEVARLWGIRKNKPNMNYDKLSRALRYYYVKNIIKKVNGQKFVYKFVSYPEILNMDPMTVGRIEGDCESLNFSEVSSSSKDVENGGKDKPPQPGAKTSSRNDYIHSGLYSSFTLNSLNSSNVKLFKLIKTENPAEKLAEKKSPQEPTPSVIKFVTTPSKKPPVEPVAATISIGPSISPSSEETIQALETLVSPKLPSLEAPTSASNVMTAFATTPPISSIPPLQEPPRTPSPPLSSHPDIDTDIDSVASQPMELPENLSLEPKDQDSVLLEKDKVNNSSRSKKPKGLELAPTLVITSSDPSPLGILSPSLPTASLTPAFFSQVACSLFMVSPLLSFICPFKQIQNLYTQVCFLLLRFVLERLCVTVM
In short, it runs like this: as §1

The target in test [10] is T6, ETV2 (Homo sapiens, UniProt O00321 1-342).
T6 sequence: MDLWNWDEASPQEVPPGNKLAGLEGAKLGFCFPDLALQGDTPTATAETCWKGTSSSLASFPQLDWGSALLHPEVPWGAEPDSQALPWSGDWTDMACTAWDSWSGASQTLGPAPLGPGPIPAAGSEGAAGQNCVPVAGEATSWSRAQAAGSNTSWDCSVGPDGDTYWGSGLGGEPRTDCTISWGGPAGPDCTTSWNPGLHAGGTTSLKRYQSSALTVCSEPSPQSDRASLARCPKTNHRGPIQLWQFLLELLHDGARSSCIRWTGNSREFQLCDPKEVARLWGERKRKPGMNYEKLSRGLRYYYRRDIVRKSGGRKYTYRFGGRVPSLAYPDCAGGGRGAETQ
In short, it runs like this: as §1

For test [11], the target named is ETV1 (Homo sapiens, UniProt P50549 1-477). In short, it runs like this: as §1
Chain of ETV1 (P50549 whole entry): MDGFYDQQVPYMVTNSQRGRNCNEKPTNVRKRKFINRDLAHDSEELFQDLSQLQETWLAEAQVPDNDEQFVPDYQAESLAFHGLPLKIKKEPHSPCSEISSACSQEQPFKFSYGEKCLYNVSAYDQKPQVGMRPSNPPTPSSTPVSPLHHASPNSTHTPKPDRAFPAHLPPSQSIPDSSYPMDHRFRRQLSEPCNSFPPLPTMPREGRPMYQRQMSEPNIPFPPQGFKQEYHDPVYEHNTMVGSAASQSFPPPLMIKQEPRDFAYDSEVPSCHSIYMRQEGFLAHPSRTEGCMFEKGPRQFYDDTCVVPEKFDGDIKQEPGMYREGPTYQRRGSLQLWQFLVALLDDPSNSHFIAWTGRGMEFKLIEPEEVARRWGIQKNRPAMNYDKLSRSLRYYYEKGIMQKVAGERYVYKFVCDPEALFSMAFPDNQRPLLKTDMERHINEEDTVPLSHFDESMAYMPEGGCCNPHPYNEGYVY
Test [12] deals with T7, ETS2 (Homo sapiens, UniProt P15036 1-469).
T7 sequence: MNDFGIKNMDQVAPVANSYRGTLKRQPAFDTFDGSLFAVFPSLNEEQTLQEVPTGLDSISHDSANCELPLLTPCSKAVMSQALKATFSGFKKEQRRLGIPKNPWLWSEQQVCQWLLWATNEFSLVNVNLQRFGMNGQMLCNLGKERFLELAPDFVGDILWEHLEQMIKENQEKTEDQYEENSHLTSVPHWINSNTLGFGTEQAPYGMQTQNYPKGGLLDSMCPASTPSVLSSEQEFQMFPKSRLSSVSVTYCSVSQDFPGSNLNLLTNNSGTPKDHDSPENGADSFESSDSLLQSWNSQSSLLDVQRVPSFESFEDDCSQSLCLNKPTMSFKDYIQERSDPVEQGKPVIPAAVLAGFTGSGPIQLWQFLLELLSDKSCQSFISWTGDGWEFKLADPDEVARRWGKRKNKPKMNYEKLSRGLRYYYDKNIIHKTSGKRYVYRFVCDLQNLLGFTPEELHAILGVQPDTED
In short, it runs like this: as §1

In test [13] the target is T8, ETV3 (Homo sapiens, UniProt P41162-2 1-143).
T8 sequence: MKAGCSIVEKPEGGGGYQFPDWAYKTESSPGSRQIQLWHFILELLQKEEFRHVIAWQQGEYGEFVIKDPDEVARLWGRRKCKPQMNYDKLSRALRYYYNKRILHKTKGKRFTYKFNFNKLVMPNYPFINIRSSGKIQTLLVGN
In short, it runs like this:
as §1

Chain of SPIB (Q01892 whole entry): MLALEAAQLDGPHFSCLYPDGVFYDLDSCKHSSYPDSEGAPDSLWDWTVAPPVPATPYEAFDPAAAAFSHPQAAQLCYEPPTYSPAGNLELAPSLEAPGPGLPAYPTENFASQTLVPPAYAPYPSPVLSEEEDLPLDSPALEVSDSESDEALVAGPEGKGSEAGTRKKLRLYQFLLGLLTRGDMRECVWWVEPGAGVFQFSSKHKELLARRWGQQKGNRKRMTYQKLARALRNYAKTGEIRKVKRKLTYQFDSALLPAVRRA
Chain of ETV5 (P41161 whole entry): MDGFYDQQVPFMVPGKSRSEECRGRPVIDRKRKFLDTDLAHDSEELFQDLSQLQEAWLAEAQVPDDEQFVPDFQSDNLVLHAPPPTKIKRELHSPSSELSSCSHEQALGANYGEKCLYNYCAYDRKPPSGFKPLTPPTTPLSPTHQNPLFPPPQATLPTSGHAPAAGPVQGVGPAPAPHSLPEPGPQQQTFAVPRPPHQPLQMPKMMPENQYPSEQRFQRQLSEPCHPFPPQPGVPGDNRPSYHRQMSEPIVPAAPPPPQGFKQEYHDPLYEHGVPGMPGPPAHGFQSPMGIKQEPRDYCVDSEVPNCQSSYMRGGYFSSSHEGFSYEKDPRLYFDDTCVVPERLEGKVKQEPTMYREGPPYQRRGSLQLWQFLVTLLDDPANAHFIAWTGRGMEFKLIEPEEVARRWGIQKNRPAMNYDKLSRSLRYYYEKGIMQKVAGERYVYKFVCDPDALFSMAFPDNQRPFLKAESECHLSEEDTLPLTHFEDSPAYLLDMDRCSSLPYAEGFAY
Chain of ELF1 (P32519 whole entry): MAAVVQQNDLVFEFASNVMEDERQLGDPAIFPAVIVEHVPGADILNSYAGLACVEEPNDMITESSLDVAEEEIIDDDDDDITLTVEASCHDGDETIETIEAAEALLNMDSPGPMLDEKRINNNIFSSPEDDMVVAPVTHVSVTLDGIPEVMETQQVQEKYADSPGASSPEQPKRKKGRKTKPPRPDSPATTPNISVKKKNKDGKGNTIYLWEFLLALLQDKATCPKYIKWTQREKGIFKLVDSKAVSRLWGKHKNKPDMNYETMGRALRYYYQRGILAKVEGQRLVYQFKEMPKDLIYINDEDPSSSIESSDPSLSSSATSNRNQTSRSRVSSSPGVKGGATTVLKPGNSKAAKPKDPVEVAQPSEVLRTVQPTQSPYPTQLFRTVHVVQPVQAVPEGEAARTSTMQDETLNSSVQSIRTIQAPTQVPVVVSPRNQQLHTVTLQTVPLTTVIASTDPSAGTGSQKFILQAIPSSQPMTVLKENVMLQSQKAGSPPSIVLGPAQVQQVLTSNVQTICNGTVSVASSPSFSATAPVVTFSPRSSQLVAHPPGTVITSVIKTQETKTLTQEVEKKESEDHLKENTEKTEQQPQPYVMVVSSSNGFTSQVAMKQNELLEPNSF
Chain of ELF4 (Q99607 whole entry): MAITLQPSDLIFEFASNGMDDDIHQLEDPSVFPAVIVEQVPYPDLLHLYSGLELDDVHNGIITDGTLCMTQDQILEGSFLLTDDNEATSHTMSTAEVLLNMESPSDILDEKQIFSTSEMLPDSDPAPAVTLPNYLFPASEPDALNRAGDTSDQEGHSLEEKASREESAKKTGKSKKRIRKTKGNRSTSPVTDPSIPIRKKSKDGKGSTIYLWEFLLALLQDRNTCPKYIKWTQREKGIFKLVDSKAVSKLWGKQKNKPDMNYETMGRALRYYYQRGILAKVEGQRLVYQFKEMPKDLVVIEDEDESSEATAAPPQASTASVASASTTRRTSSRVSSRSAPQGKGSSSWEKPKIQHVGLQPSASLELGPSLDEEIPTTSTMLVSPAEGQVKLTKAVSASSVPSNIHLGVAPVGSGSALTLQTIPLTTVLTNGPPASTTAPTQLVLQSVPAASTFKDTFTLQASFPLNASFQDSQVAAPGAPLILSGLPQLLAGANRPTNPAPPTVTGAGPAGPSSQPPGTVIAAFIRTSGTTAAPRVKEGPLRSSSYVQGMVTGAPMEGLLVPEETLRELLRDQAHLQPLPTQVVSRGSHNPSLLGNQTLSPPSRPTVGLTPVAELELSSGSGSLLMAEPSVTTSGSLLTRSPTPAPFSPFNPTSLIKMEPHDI

With CACGCA, the binding signal was 1.01 fold enrichment (6-mer frequency, TF over GST control) in test [1]; 1.02 fold enrichment (6-mer frequency, TF over GST control) in test [2]; 1.05 fold enrichment (6-mer frequency, TF over GST control) in [3]; 1.01 fold enrichment (6-mer frequency, TF over GST control) in [4]; 1.01 fold enrichment (6-mer frequency, TF over GST control) in [5]; 1.02 fold enrichment (6-mer frequency, TF over GST control) in test [6]. Moreover, the binding signal in test [7] was 1.05 fold enrichment (6-mer frequency, TF over GST control); in test [8], 1.03 fold enrichment (6-mer frequency, TF over GST control); in test [9], 1.11 fold enrichment (6-mer frequency, TF over GST control); in test [10] it was 1.18 fold enrichment (6-mer frequency, TF over GST control); in test [11], 1.09 fold enrichment (6-mer frequency, TF over GST control); in test [12], 1.03 fold enrichment (6-mer frequency, TF over GST control). The binding signal in [13] was 1.07 fold enrichment (6-mer frequency, TF over GST control).
